Screening data as filed in PubChem.
The list is not random: actives were taken first. Their share in the collection is about 2.3%.
SENP8 block-1: inhibitors of human SENP8 protease; Q96LD8; purified SENP8, Z-RLRGG-aminoluciferin cleavage, luminescence; inhibition, % at 10 µM; actives 1.2% (n = 330,000); AID 2540; in the data active means inhibition above about 50%
Target sequence (Q96LD8 whole entry, looked up): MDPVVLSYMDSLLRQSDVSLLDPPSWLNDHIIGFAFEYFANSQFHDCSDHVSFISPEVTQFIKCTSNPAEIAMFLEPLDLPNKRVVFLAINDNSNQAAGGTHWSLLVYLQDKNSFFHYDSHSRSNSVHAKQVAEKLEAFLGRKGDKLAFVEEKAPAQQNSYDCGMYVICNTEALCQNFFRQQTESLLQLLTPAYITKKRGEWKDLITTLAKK
HSP90 refold inh: inhibitors of HSP90 luciferase refolding in rabbit reticulocyte lysate. luciferase refolding luminescence, 3 h. inhibition, % at 5.6 µM. actives 0.91% (n = 290,000);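 active means inhibition above the screen-wide mean plus 3 SD, computed separately per campaign, cut at about 16% in these data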;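 further: 0% = DMSO wells and 100% = 60 µM geldanamycin wells; inhibitors lower the luminescence because luciferase stays unfolded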
SENP6 block: SENP6 protease inhibition | Q9GZR1 | Recombinant SENP6 catalytic domain, aminoluciferin luminescence | inhibition, % at 10 µM | actives 1.8% (n = 330,000);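 active means inhibition above about 50% at the single tested dose, limit read from the data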;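 further: plate controls were DMSO wells with enzyme for no effect and DMSO wells lacking enzyme for full effect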
SENP8 block-2: SENP8 (human) protease inhibition. Q96LD8. recombinant SENP8, Nedd8 substrate fluorescence. inhibition, % at 20 µM. actives 0.64% (n = 360,000). AID 602440; in the data active means inhibition mostly above about 40%, no sharp cut-off; inactive means mostly below about 27%
LGR2 inh: Drosophila LGR2 receptor signaling inhibition; HEK293 LGR2, CRE-luciferase, bursicon-stimulated, 4 h; inhibition, % at 9.99 µM; actives 0.35% (n = 380,000);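 active means drop in luminescence signal, shown as inhibition above about 50% in the replicate tests, limit read from the data, passing the limit was not always enough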;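 further: agonist challenge used bursicon conditioned medium at about half maximal strength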
SENP7 inh: blocks the human protease SENP7 | Q9BQF6 | recombinant SENP7, Z-RLRGG-aminoluciferin luminescence, 40 min | inhibition, % at 5 µM | actives 1.5% (n = 330,000);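 active means inhibition above about 50% at the single test dose, limit read from the data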;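 further: plate controls were DMSO with enzyme for no effect and no enzyme buffer wells for full effect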
Target sequence (Q9BQF6 706-1050 limits assumed): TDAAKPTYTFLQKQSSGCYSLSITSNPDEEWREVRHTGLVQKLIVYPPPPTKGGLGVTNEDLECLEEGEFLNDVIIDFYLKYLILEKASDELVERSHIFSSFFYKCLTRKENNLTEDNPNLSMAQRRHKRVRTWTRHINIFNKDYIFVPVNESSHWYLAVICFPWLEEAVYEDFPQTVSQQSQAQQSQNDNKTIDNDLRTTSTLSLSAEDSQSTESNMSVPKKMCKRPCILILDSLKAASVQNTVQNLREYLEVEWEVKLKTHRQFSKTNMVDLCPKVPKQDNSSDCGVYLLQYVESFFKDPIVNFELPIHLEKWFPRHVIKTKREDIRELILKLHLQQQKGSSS
* marks the source's active call; other numbers are inactive results; nt = not tested or not shown.

SMILES	SENP8 block-1	HSP90 refold inh	SENP6 block	SENP8 block-2	LGR2 inh	SENP7 inh
Oc1ccc(N=Nc2ccccc2)o1	4	1	-13	14	-8	-7
O=C(c1ccc(Cl)cc1)N1CCCCC(Sc2nnc(-c3ccc4c(c3)OCO4)o2)C1=O (stereo not drawn)	3	31*	0	37	nt	0
CC(C)COC(=O)N(C)C[C@@H]1OCc2cn(nn2)CCCC(=O)N([C@H](C)CO)C[C@H]1C	nt	nt	nt	nt	13	nt
COc1cc(-c2cc(=O)c3c(O)cc(O)cc3o2)cc(OC)c1OC	nt	nt	nt	-4	19	nt
O=C1C(Cl)=C(NC(=O)c2ccccc2)C(=O)C(Cl)=C1NC(=O)c1ccccc1	9	71*	-4	34	0	8
O=C(Nc1sc2c(c1C(=O)O)CCC2)c1cccs1	92*	0	90*	-73	nt	44
CCCNC(=O)N1C[C@@H](O)COC[C@H]2O[C@H](CC(=O)N3CCOCC3)CC[C@@H]21	nt	nt	nt	nt	6	nt
COC/C=C/C1=CC2=CC(=O)C(C)(OC(=O)c3cnc4ccccc4n3)C(=O)C2=CN1CC1CC1 (stereo not drawn)	-3	nt	8	44*	nt	18
Cc1cc(C)cc(C(=O)Nc2ccc(N3CCCC3)cc2)c1	66*	-2	74*	12	-50	56*
O=c1ccc2cc3c([nH]c4ccc(Br)cc43)oc-2c1O	0	-3	32	101*	nt	17
CO[C@H]1CN(C)C(=O)c2ccc(NS(=O)(=O)C3CCCCC3)cc2OC[C@H](C)NC[C@@H]1C	nt	nt	nt	nt	9	nt
COc1cccc(-c2ccc([C@H]3[C@@H](CO)N4C(=O)CN(C(=O)NC(C)C)C[C@@H]34)cc2)c1	nt	nt	nt	nt	-11	nt
COc1cc(C)cc(C(=O)O)c1C1=C(O)c2cccc(O)c2C(=O)C1=O	4	nt	-3	55*	-30	5
C[C@@H]1CN([C@@H](C)CO)C(=O)c2cccc(NC(=O)c3nc4ccccc4s3)c2O[C@@H]1CN(C)Cc1ccncc1	nt	nt	nt	nt	-19	nt
O=C(c1ccc(S(=O)(=O)N2CCCCC2)cc1)N1CCN(CCN2C(=O)c3cccc4cccc(c34)C2=O)CC1	-1	0	6	-11	77*	4
CC(C)C[C@@H]1NC(=O)[C@H](Cc2ccccc2)N(C)C(=O)[C@H](C)NC(=O)c2ccccc2NC(=O)[C@H](Cc2ccc(O)cc2)N(C)C1=O	-12	nt	-3	22	17	-8
C[C@@H]1CN([C@@H](C)CO)C(=O)c2cc(NC(=O)Cc3ccccc3)ccc2O[C@@H]1CN(C)S(=O)(=O)c1cn(C)cn1	nt	nt	nt	nt	-7	nt
CC(=O)c1c(C)oc2c1C(=O)c1ccccc1C2=O	nt	2	nt	41*	-4	nt
COc1cccc(/C=N/N=C(\N)c2nonc2N)c1O	15	-2	21	18	-30	78*
CCC(=O)N1CC2(CCN(C(=O)c3cccnc3)CC2)c2c([nH]c3cc(OC)ccc23)[C@@H]1CO	nt	nt	nt	nt	-2	nt
CS(=O)(=O)Nc1ccc2c(c1)[C@@H]1C[C@@H](CC(=O)NCC(F)(F)F)O[C@@H](CO)[C@@H]1O2	nt	nt	nt	nt	-15	nt
COc1ccc2c(c1OC)C(=O)O[C@@H]2[C@H]1c2c(cc3c(c2OC)OCO3)CCN1C	-3	-3	6	44*	8	3
COc1cc(CNCCCN2CCOCC2)cc(Br)c1OCc1ccc(Cl)cc1	-10	7	-51	20	99*	0
O=C(Cc1ccccn1)N1CC2(C1)[C@H](c1ccccc1)[C@@H](CO)N2C(=O)c1ccccc1	nt	nt	nt	nt	-8	nt
O=C(/C=C/c1ccc(Cl)c([N+](=O)[O-])c1)Nc1cccc(NC(=O)c2ccco2)c1	-4	-5	2	12	57*	0
SMILES	SENP8 block-1	HSP90 refold inh	SENP6 block	SENP8 block-2	LGR2 inh	SENP7 inh
Cc1noc(C)c1NC(=O)N[C@@H]1CC[C@H](CCNC(=O)C2CCCCC2)O[C@H]1CO	nt	nt	nt	nt	-2	nt
CN(C)S(=O)(=O)c1ccc(C(=O)Nc2nc3ccccc3[nH]2)cc1	-12	-4	-18	-15	-103	1
C[C@@H]1CN([C@@H](C)CO)C(=O)c2cccc(NS(=O)(=O)c3ccc(F)cc3)c2O[C@@H]1CN(C)C(=O)NC1CCCCC1	nt	nt	nt	nt	7	nt
CCCCOc1ccc(C(=O)C(CN2CCOCC2)c2ccccc2)cc1 (stereo not drawn)	-5	0	-18	22	nt	8
COC(=O)Nc1nnc(/C=C/c2ccc(OC)cc2)s1	37	-2	59*	-400	-57	-1
C[C@@H]1CN([C@@H](C)CO)C(=O)c2cc(C#Cc3ccncc3)cnc2O[C@H]1CN(C)CC1CCCC1	nt	nt	nt	nt	-4	nt
CCOC(=O)N1CCN(C(=O)CN(c2ccc(Oc3ccccc3)cc2)S(C)(=O)=O)CC1	0	-2	2	9	nt	2
Cc1ccc(NCN2C(=O)C3C4C=CC(C4)C3C2=O)cc1 (stereo not drawn)	-2	8	-13	16	nt	-7
Oc1ccc(/C=N/N=C(c2ccccc2)c2ccccc2)c(O)c1O	nt	2	nt	34*	-1	nt
CN(C)CCCN(C(=O)c1ccc([N+](=O)[O-])s1)c1nc2cc3c(cc2s1)OCCO3	55*	1	47	19	6	5
OC(c1cc(C(F)(F)F)nc2c(C(F)(F)F)cccc12)C1CCCCN1 (stereo not drawn)	-4	nt	-4	15	70*	4
CCN1C(=O)/C(=C/C=C2\C=CN(CC)c3ccccc32)SC1=S	nt	3	nt	64*	4	nt
COc1cccc(Nc2nc(-c3sc(NC(=O)c4ccco4)nc3C)cs2)c1	-4	14	-1	-201	-17	6
CN(c1ccc(C(=O)Nc2ccc(Cl)cn2)cc1)S(=O)(=O)c1ccccc1	-10	2	-2	3	16	-4
Cc1ccc(C(=O)NNC(=O)c2ccc(S(=O)(=O)N3CCCCC3)cc2)cc1	-22	nt	-14	2	nt	-10
COc1ccc(N/N=C(\C=N\O)C(=O)c2ccc(OC)cc2)cc1	-3	4	-26	44*	nt	5
COc1ccc(/C=C/C(=O)c2cc3c(cc2N)OCO3)cc1	96*	-2	95*	0	-44	96*
Cc1ccc(/C=N/Nc2nc(Cl)c(Cl)cc2Cl)s1	5	-1	26	-186	nt	13
Cc1ccc(S(=O)(=O)N(C)C[C@@H]2Oc3ccc(NC(=O)Cc4cn(C)c5ccccc45)cc3CC(=O)N([C@@H](C)CO)C[C@H]2C)cc1	nt	nt	nt	nt	10	nt
CC(C)NC(=O)N(C)C[C@@H]1Oc2ncc(-c3ccccc3F)cc2C(=O)N([C@H](C)CO)C[C@H]1C	nt	nt	nt	nt	-14	nt
COc1ccc(NC(=O)N(C)C[C@H]2Oc3ccc(NS(=O)(=O)c4cccs4)cc3CC(=O)N([C@H](C)CO)C[C@@H]2C)cc1	nt	nt	nt	nt	-14	nt
COc1cccc(-c2cnc3c(c2)C(=O)N([C@H](C)CO)C[C@H](C)[C@H](CN(C)C)O3)c1	nt	nt	nt	nt	-49	nt
Cc1ccc(C(=O)N2C(=O)c3cccc(N)c3C2=O)o1	-2	0	82*	-108	-5	4
CCOC(=O)C1(CCCc2ccccc2)CCN(C(=O)CCOC)CC1	-9	1	87*	6	-17	-6
CN(C)c1ccc(/C=N/N2CCN(c3ccccn3)CC2)cc1	62*	-4	74*	11	-32	78*
